# The supplement of paper PMC10849652
# Targets with a hit are over-represented here; the source holds about 8,800 in all. About 0.5% of all pairs of compound and target were hits. Values without a mark were called inactive.
# Compound: C1CCN(C1)C(=O)NC2=CC=CC(=C2)NC3=NC=C(C(=N3)NCCC4=CN=CN4)Br
# Experiment: log2 fold change, soluble protein after heating vs DMSO (PISA); higher = thermal stabilisation; K562 lysate, 10 uM; active = over 0.2 and 3.5 SD of the protein, either way, in both replicates (recomputed)
# Outline: (§1)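 A 30 min treatment with 10 μM compound was applied to crude K562 extract at 1 mg/mL protein in PBS pH 7.4 with 1 mM MgCl2. Heating for 3 min spanned 48°C-58°C, after which aliquots were pooled, adjusted to 0.5% NP-40 at 4°C and spun at 21,000xg for 90 min. TMTpro 16plex LC-MS/MS of the supernatant, with channel sums equalised, gave values recorded as log-two fold change in thermal stability against solvent controls, from duplicates.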
# Chain of UniProt P35610 (P35610 whole entry, looked up): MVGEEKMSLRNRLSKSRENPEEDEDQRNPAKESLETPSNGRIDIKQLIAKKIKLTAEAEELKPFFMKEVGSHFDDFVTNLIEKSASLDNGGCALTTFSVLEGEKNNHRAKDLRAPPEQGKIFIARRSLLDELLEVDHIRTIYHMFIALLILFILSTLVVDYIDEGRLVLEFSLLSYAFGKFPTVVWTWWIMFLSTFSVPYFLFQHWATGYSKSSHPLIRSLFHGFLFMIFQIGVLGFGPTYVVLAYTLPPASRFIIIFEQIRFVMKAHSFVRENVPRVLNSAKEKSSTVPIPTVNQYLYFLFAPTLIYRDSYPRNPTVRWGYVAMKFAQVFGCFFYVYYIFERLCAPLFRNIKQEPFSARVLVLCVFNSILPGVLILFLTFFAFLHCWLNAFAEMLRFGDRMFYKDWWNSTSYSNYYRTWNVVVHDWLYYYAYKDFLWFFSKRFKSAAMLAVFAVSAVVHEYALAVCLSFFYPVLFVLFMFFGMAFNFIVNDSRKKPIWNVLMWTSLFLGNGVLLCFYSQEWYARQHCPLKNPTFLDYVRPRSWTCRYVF
# Chain of UniProt Q14542 (Q14542 whole entry, looked up): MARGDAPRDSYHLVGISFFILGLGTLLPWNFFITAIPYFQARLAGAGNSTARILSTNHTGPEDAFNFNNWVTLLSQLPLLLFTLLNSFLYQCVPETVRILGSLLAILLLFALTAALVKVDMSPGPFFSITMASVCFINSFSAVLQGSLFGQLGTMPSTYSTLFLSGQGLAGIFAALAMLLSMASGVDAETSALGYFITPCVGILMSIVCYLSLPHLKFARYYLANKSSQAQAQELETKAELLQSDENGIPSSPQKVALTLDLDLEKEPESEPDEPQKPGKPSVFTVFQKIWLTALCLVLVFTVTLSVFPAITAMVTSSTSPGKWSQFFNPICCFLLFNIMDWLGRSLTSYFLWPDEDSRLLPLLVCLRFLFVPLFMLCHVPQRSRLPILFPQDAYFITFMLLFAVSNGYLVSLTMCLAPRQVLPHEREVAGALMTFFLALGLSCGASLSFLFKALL
# Chain of UniProt Q9Y3B4 (Q9Y3B4 whole entry, looked up): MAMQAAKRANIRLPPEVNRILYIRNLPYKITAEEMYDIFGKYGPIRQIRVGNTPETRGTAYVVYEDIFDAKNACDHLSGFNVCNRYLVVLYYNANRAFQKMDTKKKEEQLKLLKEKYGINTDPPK
# Chain of UniProt Q96Q15 (Q96Q15 whole entry, looked up): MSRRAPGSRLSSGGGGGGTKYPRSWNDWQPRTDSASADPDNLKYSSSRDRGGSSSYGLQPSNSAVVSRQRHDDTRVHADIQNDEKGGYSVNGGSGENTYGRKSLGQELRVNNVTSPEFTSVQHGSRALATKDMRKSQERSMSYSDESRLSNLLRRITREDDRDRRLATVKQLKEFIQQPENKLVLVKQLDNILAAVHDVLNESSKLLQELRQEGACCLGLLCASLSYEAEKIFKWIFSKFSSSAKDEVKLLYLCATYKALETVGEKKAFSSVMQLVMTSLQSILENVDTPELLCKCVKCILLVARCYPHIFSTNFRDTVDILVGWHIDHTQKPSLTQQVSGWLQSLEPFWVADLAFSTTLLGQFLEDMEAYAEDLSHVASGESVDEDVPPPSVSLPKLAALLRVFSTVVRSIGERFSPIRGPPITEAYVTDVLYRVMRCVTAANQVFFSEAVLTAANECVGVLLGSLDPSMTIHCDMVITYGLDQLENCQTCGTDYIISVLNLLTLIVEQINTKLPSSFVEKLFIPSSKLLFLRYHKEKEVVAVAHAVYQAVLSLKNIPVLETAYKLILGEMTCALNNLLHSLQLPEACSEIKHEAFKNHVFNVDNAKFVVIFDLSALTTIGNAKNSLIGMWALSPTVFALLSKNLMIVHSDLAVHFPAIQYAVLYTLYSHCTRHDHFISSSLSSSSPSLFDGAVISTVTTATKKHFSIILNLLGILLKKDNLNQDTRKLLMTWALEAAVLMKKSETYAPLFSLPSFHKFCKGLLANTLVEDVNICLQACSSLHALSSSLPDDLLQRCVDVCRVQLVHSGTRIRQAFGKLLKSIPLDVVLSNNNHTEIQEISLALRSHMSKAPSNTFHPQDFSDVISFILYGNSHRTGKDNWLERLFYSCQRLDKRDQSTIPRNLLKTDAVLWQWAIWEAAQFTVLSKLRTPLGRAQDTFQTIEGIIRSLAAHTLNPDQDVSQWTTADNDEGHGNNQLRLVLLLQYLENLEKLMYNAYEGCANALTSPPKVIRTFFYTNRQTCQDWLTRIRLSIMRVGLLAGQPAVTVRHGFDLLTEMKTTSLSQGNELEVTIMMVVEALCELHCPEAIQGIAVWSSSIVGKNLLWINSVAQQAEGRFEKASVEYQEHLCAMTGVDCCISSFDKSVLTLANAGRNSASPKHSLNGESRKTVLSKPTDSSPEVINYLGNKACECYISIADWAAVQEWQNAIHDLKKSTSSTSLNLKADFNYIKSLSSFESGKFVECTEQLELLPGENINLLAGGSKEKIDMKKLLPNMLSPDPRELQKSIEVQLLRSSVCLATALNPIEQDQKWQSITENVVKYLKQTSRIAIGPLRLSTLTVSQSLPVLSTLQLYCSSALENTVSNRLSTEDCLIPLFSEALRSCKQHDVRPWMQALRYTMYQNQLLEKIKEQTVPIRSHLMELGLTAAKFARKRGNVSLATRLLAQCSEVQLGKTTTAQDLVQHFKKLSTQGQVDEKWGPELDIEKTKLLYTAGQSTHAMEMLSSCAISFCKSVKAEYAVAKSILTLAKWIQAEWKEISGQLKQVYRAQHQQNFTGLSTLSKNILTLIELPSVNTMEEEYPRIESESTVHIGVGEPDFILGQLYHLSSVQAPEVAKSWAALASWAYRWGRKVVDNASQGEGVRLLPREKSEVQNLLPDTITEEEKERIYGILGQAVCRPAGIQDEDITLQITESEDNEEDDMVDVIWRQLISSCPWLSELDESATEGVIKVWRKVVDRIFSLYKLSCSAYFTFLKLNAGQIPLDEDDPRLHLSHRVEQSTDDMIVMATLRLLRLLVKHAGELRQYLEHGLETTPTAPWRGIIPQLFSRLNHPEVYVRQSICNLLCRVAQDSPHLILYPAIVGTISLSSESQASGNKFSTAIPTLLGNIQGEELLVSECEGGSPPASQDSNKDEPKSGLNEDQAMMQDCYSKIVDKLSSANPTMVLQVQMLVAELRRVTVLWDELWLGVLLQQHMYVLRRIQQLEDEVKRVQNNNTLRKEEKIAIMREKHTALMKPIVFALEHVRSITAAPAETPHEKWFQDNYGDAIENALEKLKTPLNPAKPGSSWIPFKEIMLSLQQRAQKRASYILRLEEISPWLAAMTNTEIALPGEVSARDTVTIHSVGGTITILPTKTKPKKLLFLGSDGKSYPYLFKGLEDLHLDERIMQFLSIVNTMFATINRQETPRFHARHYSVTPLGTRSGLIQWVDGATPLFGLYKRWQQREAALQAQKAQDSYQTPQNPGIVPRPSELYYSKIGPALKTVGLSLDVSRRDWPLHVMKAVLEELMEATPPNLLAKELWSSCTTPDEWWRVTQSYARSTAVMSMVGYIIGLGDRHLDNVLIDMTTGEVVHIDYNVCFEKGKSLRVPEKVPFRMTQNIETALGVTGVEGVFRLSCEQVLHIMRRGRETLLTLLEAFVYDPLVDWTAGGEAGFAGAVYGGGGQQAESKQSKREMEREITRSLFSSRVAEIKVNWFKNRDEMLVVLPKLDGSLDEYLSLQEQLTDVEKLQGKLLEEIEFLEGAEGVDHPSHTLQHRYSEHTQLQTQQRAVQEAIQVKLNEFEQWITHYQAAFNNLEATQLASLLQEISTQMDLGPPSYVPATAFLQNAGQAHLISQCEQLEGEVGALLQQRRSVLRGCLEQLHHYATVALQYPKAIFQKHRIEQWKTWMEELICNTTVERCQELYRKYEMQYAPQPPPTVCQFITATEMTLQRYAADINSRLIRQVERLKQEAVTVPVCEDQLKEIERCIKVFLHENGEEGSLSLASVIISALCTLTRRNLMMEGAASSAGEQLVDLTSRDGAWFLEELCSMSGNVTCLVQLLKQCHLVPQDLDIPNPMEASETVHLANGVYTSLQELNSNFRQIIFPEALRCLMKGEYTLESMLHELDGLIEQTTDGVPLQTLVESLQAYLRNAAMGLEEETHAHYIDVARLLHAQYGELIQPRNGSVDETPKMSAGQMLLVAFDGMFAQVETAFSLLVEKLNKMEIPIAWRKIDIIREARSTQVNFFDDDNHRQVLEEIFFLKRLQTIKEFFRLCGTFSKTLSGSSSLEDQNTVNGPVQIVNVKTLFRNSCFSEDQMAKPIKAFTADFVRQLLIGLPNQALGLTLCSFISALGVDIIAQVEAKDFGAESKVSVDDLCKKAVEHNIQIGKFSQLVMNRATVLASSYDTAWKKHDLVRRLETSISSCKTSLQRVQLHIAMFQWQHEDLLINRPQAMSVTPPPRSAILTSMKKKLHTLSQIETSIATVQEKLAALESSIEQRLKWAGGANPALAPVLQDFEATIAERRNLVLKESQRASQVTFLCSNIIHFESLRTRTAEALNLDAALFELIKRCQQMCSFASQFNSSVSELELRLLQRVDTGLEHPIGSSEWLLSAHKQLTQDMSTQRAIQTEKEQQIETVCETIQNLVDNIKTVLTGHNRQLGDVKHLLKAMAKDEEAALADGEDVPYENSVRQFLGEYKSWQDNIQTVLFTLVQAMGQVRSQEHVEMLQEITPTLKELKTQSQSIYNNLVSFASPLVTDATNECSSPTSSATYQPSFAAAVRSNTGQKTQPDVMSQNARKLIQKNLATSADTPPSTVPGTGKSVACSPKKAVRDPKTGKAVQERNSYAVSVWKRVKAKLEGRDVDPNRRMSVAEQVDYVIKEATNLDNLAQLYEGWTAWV
# Chain of UniProt Q8WVK7 (Q8WVK7 whole entry, looked up): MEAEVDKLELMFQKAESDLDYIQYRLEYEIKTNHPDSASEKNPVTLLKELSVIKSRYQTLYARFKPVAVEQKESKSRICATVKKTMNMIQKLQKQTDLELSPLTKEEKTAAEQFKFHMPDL
# Chain of UniProt P62318 (P62318 whole entry, looked up): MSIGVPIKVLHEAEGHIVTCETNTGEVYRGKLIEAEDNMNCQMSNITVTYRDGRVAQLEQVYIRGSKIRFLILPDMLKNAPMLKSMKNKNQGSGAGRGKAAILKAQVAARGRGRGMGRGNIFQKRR
row,Target,log2 fold change
1,SLC27A2 (UniProt O14975),-0.038
2,SH3BGRL2 (UniProt Q9UJC5),-0.087
3,STAT2 (UniProt P52630),0.002
4,SLC39A11 (UniProt Q8N1S5),0.385 (active)
5,SYF2 (UniProt O95926),-0.048
6,SMC3 (UniProt Q9UQE7),-0.007
7,SPIRE1 (UniProt Q08AE8),0.013
8,SNRNP40 (UniProt Q96DI7),0.02
9,STMN3 (UniProt Q9NZ72),-0.097
10,SMN1 (UniProt Q16637),-0.046
11,TARBP1 (UniProt Q13395),0.007
12,SKA2 (UniProt Q8WVK7),-0.006
13,STK4 (UniProt Q13043),0.187
14,SMG1 (UniProt Q96Q15),-0.036
15,SKA3 (UniProt Q8IX90),-0.02
16,SFN (UniProt P31947),0.012

row,Target,log2 fold change
1,SFR1 isoform 2 (UniProt Q86XK3),0.04
2,SOAT1 (UniProt P35610),-0.056
3,SNRPD2 (UniProt P62316),0.004
4,SLC29A2 (UniProt Q14542),0.018
5,SF3B6 (UniProt Q9Y3B4),0.004
6,SMIM12 (UniProt Q96EX1),0.075
7,SOX5 (UniProt P35711),0.028
8,SP1 (UniProt P08047),0.004
9,STUB1 (UniProt Q9UNE7),0.013
10,STIM1 (UniProt Q13586),-0.009
11,SNCA (UniProt P37840),-0.056
12,SSB (UniProt P05455),0.013
13,SNRPD3 (UniProt P62318),0.019
14,SSNA1 (UniProt O43805),-0.002
15,SRSF2 (UniProt Q01130),0.023
16,SORBS3 (UniProt O60504),0.09

# Compound: C1CN(CCC1(CC2=CC=C(C=C2)Cl)N)C3=NC=NC4=C3C=CN4
# Experiment: as above
# Outline: as §1
row,Target,log2 fold change
1,SLC27A2 (UniProt O14975),-0.035
2,SH3BGRL2 (UniProt Q9UJC5),0.034
3,STAT2 (UniProt P52630),0.018
4,SLC39A11 (UniProt Q8N1S5),0.058
5,SYF2 (UniProt O95926),0
6,SMC3 (UniProt Q9UQE7),-0.016
7,SPIRE1 (UniProt Q08AE8),-0.024
8,SNRNP40 (UniProt Q96DI7),-0.004
9,STMN3 (UniProt Q9NZ72),0.091
10,SMN1 (UniProt Q16637),-0.104
11,TARBP1 (UniProt Q13395),0.034
12,SKA2 (UniProt Q8WVK7),-0.019
13,STK4 (UniProt Q13043),0.053
14,SMG1 (UniProt Q96Q15),0.024
15,SKA3 (UniProt Q8IX90),0.042
16,SFN (UniProt P31947),-0.064

row,Target,log2 fold change
1,SFR1 isoform 2 (UniProt Q86XK3),0.01
2,SOAT1 (UniProt P35610),-0.019
3,SNRPD2 (UniProt P62316),-0.008
4,SLC29A2 (UniProt Q14542),0.085
5,SF3B6 (UniProt Q9Y3B4),-0.034
6,SMIM12 (UniProt Q96EX1),0.008
7,SOX5 (UniProt P35711),0.154
8,SP1 (UniProt P08047),0.013
9,STUB1 (UniProt Q9UNE7),0.006
10,STIM1 (UniProt Q13586),0.005
11,SNCA (UniProt P37840),-0.085
12,SSB (UniProt P05455),0.002
13,SNRPD3 (UniProt P62318),0.044
14,SSNA1 (UniProt O43805),0.066
15,SRSF2 (UniProt Q01130),-0.037
16,SORBS3 (UniProt O60504),0.129

# Compound: C1COCCN1CCN2C3=CC=CC=C3N=C2NC(=O)C4=CC(=CC=C4)[N+](=O)[O-] [IRAK-1-4 Inhibitor I]
# Experiment: as above
# Outline: as §1
row,Target,log2 fold change
1,SLC27A2 (UniProt O14975),0.614 (active)
2,SH3BGRL2 (UniProt Q9UJC5),0.007
3,STAT2 (UniProt P52630),-0.018
4,SLC39A11 (UniProt Q8N1S5),-0.053
5,SYF2 (UniProt O95926),-0.057
6,SMC3 (UniProt Q9UQE7),-0.009
7,SPIRE1 (UniProt Q08AE8),-0.032
8,SNRNP40 (UniProt Q96DI7),0.01
9,STMN3 (UniProt Q9NZ72),-0.006
10,SMN1 (UniProt Q16637),0.02
11,TARBP1 (UniProt Q13395),0.084
12,SKA2 (UniProt Q8WVK7),-0.056
13,STK4 (UniProt Q13043),0.018
14,SMG1 (UniProt Q96Q15),-0.008
15,SKA3 (UniProt Q8IX90),0.013
16,SFN (UniProt P31947),-0.03

row,Target,log2 fold change
1,SFR1 isoform 2 (UniProt Q86XK3),0.001
2,SOAT1 (UniProt P35610),0
3,SNRPD2 (UniProt P62316),0.004
4,SLC29A2 (UniProt Q14542),0.102
5,SF3B6 (UniProt Q9Y3B4),-0.024
6,SMIM12 (UniProt Q96EX1),-0.009
7,SOX5 (UniProt P35711),0.044
8,SP1 (UniProt P08047),0.034
9,STUB1 (UniProt Q9UNE7),-0.018
10,STIM1 (UniProt Q13586),-0.01
11,SNCA (UniProt P37840),0.019
12,SSB (UniProt P05455),-0.011
13,SNRPD3 (UniProt P62318),0.026
14,SSNA1 (UniProt O43805),0.018
15,SRSF2 (UniProt Q01130),0.04
16,SORBS3 (UniProt O60504),0.088
